The panel holds about 79,000 compounds, 15% with a hit somewhere; the sample as a whole holds those more often. A number with no mark means an inactive call. The source made the active and inactive calls. Rule as the data show it: active = growth inhibition above about 70%; inactive = the rest.
What was measured:
[1] = NCI Yeast Anticancer Drug Screen. Data for the rad52 strain (AID 147);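 also: 0% = growth of vehicle-treated control cultures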; details: S. cerevisiae rad52 mutant growth inhibition, active compounds read high
Outline: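 The repair-mutant yeast strain was incubated with compounds, then growth was read and inhibition derived relative to vehicle.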

[2] = NCI Yeast Anticancer Drug Screen. Data for the wt1 strain (AID 149);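 also: 0% = growth of vehicle-treated wt1 cultures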; details: S. cerevisiae wt1 strain (SPY 50644) growth inhibition, active compounds read high
Outline: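 Vehicle-normalised growth inhibition; strain wt1; compound exposure.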

[3] = NCI Yeast Anticancer Drug Screen. Data for the rad50EPP+ strain (AID 151);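 also: 0% = growth of vehicle-treated control cultures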; details: S. cerevisiae rad50 mutant strain, active compounds read high
Outline: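 Vehicle-normalised growth inhibition; rad50EPP+ yeast strain, altered in DNA damage repair, compound-treated.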

[4] = NCI Yeast Anticancer Drug Screen. Data for the mgt1 strain (AID 153); details: S. cerevisiae mgt1 mutant growth inhibition, active compounds read high
Outline: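 Vehicle-normalized growth inhibition is determined in mgt1 yeast, a strain selected for a defined alteration in DNA repair or cell cycle control.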

[5] = NCI Yeast Anticancer Drug Screen. Data for the rad50 strain (AID 155);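 also: 0% = growth of vehicle-only cultures of the same strain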; details: S. cerevisiae rad50 strain growth inhibition, active compounds read high
Outline: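 A DNA repair-deficient yeast mutant serves as the test organism; compound-induced growth inhibition is calculated against vehicle-treated cells.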

[6] = NCI Yeast Anticancer Drug Screen. Data for the mec2-1 strain (AID 157); details: S. cerevisiae mec2-1 strain, active compounds read high
Outline: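 Mutant yeast (mec2-1) grown with compound; growth inhibition relative to vehicle control reported.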

[7] = NCI Yeast Anticancer Drug Screen. Data for the rad14 strain (AID 159);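 also: 0% = growth of vehicle-treated control cultures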; details: S. cerevisiae rad14 strain growth inhibition, active compounds read high
Outline: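 Vehicle-treated cultures served as the baseline for growth inhibition of a DNA repair-mutant yeast strain exposed to each compound.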

[8] = NCI Yeast Anticancer Drug Screen. Data for the sgs1 mgt1 strain (AID 161);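 also: 0% = growth of cultures given vehicle only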; details: S. cerevisiae sgs1 mgt1 strain, active compounds read high
Outline: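 Growth of a repair-deficient yeast mutant was monitored after compound treatment and expressed as inhibition relative to vehicle-treated cultures.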

[9] = NCI Yeast Anticancer Drug Screen. Data for the CLN2oe strain (AID 163);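 also: 0% = growth of vehicle-only control cultures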; details: S. cerevisiae CLN2oe strain, active compounds read high
Outline: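 Compounds are applied to yeast harbouring a defined cell-cycle control change; reduced growth compared with vehicle-treated controls gives the value.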

[10] = NCI Yeast Anticancer Drug Screen. Data for the cln2 rad14 strain (AID 165);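 also: 0% = growth equal to vehicle treated cultures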; details: S. cerevisiae cln2 rad14 strain, active compounds read high
Outline: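 Readout is yeast growth inhibition versus vehicle-treated controls, using a strain with cln2 and rad14 alterations exposed to compound.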

[11] = NCI Yeast Anticancer Drug Screen. Data for the bub3 strain (AID 167); details: S. cerevisiae bub3 mutant strain, active compounds read high
Outline: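 Inhibition values come from growth of compound-treated mutant yeast normalised to vehicle-treated controls.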

[12] = NCI Yeast Anticancer Drug Screen. Data for the wt2 strain (AID 169);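 also: 0% = growth of vehicle-treated yeast cultures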; details: S. cerevisiae wt2 strain growth inhibition, active compounds read high
Outline: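 Against vehicle-treated controls, the growth of yeast exposed to each compound was compared, and the inhibition was recorded.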

[13] = NCI Yeast Anticancer Drug Screen. Data for the mlh1 strain (AID 171);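 also: 0% = growth of vehicle-treated control cultures of the same strain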; details: S. cerevisiae mlh1 strain growth inhibition, active compounds read high
Outline: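 Measured: yeast growth. Reference: vehicle-treated controls. Organism: strain with a defined alteration affecting DNA damage repair or cell cycle control, treated with compound.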

[14] = NCI Yeast Anticancer Drug Screen. Data for the sgs1 strain (AID 173);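 also: 0% = growth of vehicle-only control cultures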; details: S. cerevisiae sgs1 mutant, active compounds read high
Outline: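 Each compound was added to cultures of the altered yeast strain. Growth was recorded, and inhibition was derived by comparison with vehicle controls.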

[15] = NCI Yeast Anticancer Drug Screen. Data for the mlh1 rad18 strain (AID 175); details: S. cerevisiae mlh1 rad18 strain growth inhibition, active compounds read high
Outline: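 Genetically defined yeast (DNA repair-deficient) exposed to compounds; growth inhibition determined relative to vehicle.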

[16] = NCI Yeast Anticancer Drug Screen. Data for the rad18 strain (AID 177); details: S. cerevisiae rad18 mutant growth inhibition, active compounds read high
Outline: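 Vehicle-treated cultures served as the baseline for scoring compound-induced growth inhibition in DNA-repair-mutant yeast.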

[17] = at 5.0 µM (retest, dose inferred, filed as 0.5)
[18] = at 50.0 µM (retest, dose inferred, filed as 5.0)

O=CC1(F)CC1(c1ccccc1)c1ccccc1 (stereo not drawn)
growth inhibition ([1]; at 1.2 µM): -2%
growth inhibition ([1]; at 3.7 µM): -4%
growth inhibition ([1]; at 11.0 µM): -2%
growth inhibition ([1]; at 33.0 µM): 1%
growth inhibition ([1]; at 100.0 µM): 81% (active)
growth inhibition ([2]; at 1.2 µM): -1%
growth inhibition ([2]; at 3.7 µM): -1%
growth inhibition ([2]; at 11.0 µM): -4%
growth inhibition ([2]; at 33.0 µM): -1%
growth inhibition ([2]; at 100.0 µM): 73% (active)
growth inhibition ([3]; at 1.2 µM): -1%
growth inhibition ([3]; at 3.7 µM): 0%
growth inhibition ([3]; at 11.0 µM): 5%
growth inhibition ([3]; at 33.0 µM): 10%
growth inhibition ([3]; at 100.0 µM): 17%
growth inhibition ([4]; at 1.2 µM): -2%
growth inhibition ([4]; at 3.7 µM): -7%
growth inhibition ([4]; at 11.0 µM): -2%
growth inhibition ([4]; at 33.0 µM): 0%
growth inhibition ([4]; at 100.0 µM): 87% (active)
growth inhibition ([5]; at 1.2 µM): 0%
growth inhibition ([5]; at 3.7 µM): -46%
growth inhibition [5, 17]: -3%
growth inhibition ([5]; at 11.0 µM): 18%
growth inhibition ([5]; at 33.0 µM): 5%
growth inhibition [5, 18]: 17%
growth inhibition ([5]; at 50.0 µM): 27.8%
growth inhibition ([5]; at 100.0 µM): 94% (active)
growth inhibition ([6]; at 1.2 µM): -3%
growth inhibition ([6]; at 3.7 µM): -3%
growth inhibition [6, 17]: 6%
growth inhibition ([6]; at 11.0 µM): -2%
growth inhibition ([6]; at 33.0 µM): 4%
growth inhibition [6, 18]: 21%
growth inhibition ([6]; at 50.0 µM): 21%
growth inhibition ([6]; at 100.0 µM): 87% (active)
growth inhibition ([7]; at 1.2 µM): 0%
growth inhibition ([7]; at 3.7 µM): 1%
growth inhibition ([7]; at 11.0 µM): 2%
growth inhibition ([7]; at 33.0 µM): 7%
growth inhibition ([7]; at 100.0 µM): 80% (active)
growth inhibition [8, 17]: -2%
growth inhibition [8, 18]: 53%
growth inhibition ([8]; at 50.0 µM): 55.6%
growth inhibition ([9]; at 1.2 µM): -2%
growth inhibition ([9]; at 3.7 µM): 1%
growth inhibition ([9]; at 11.0 µM): 2%
growth inhibition ([9]; at 33.0 µM): 1%
growth inhibition ([9]; at 100.0 µM): 25%
growth inhibition [10, 17]: -1%
growth inhibition [10, 18]: 2%
growth inhibition ([10]; at 50.0 µM): 23.8%
growth inhibition ([11]; at 1.2 µM): -2%
growth inhibition ([11]; at 3.7 µM): -4%
growth inhibition [11, 17]: -3%
growth inhibition ([11]; at 11.0 µM): -6%
growth inhibition ([11]; at 33.0 µM): -4%
growth inhibition [11, 18]: 11%
growth inhibition ([11]; at 50.0 µM): 5.65%
growth inhibition ([11]; at 100.0 µM): 89% (active)
growth inhibition ([12]; at 1.2 µM): -1%
growth inhibition ([12]; at 3.7 µM): 6%
growth inhibition ([12]; at 11.0 µM): -2%
growth inhibition ([12]; at 33.0 µM): 2%
growth inhibition ([12]; at 100.0 µM): 98% (active)
growth inhibition ([13]; at 1.2 µM): -2%
growth inhibition ([13]; at 3.7 µM): -3%
growth inhibition ([13]; at 11.0 µM): -3%
growth inhibition ([13]; at 33.0 µM): 2%
growth inhibition ([13]; at 100.0 µM): 94% (active)
growth inhibition ([14]; at 1.2 µM): -2%
growth inhibition ([14]; at 3.7 µM): -1%
growth inhibition ([14]; at 11.0 µM): 3%
growth inhibition ([14]; at 33.0 µM): 22%
growth inhibition ([14]; at 100.0 µM): 98% (active)
growth inhibition [15, 17]: -1%
growth inhibition [15, 18]: 14%
growth inhibition ([15]; at 50.0 µM): 14.2%
growth inhibition ([16]; at 1.2 µM): -6%
growth inhibition ([16]; at 3.7 µM): 2%
growth inhibition ([16]; at 11.0 µM): 3%
growth inhibition ([16]; at 33.0 µM): 13%
growth inhibition ([16]; at 100.0 µM): 94% (active)

Source: PubChem BioAssay (NCI)
